# Unmarked numbers belong to inactive results. Records with an inconclusive call do not appear. This is one part of the list. A call without a number means that no potency is given here. Active and inactive are the calls of the source. Unless noted, the call rests on the fitted dose curve; in most records, active means well fitted curve in the direction sought with a large enough effect; inconclusive means small, poorly fitted or top-dose-only effect, or another doubt; inactive means no such curve, though single readings can be large; an effect the other way counts as inactive or inconclusive.
# Tests used:
# [1] = molecular target: Rap guanine nucleotide exchange factor 3 (Homo sapiens) (UniProt O95398); experiment: Confirmatory qHTS for agonist of cAMP-regulated guanine nucleotide exchange factor 3 (EPAC1) (AID 1645881); further: nearly all actives have a fitted effect of over 75% in size; further: potency means the concentration at half of the fitted maximal effect;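 on activation: EPAC1 catalysed release of BODIPY-GDP from Rap1B seen as fluorescence loss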
# [2] = molecular target: Rap guanine nucleotide exchange factor 4 (Homo sapiens) (UniProt Q8WZA2); experiment: Confirmatory qHTS for agonist of cAMP-regulated guanine nucleotide exchange factor 4 (EPAC2) (AID 1645884);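 further: nucleotide exchange releases bodipy-GDP from Rap1 and this lowers its fluorescence; nearly all actives have a fitted effect of over 65% in size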; further: potency means the concentration at half of the fitted maximal effect
# [3] = molecular target: Rap guanine nucleotide exchange factor 3 (Homo sapiens) (UniProt O95398); experiment: Counterscreen qHTS for antagonist of cAMP-regulated guanine nucleotide exchange factor 3 (EPAC1) (AID 1645888);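 further: fluorescence loss as bound BODIPY-GDP is released from Rap1B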
# Method in brief: (§1)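 Rap1B–BODIPY-GDP (250 nM) with 50 uM GDP; compounds pin-transferred to 9.74 nM–152 uM final (activator) or from 7.32 nM upwards (inhibitor). Fluorescence Ex/Em 480/540 nm read at 5 and 30 min, then after adding cAMP or buffer, at room temperature.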
# [4] = molecular target: Rap guanine nucleotide exchange factor 3 (Homo sapiens) (UniProt O95398); experiment: Counterscreen qHTS for agonist of cAMP-regulated guanine nucleotide exchange factor 3 (EPAC1) (AID 1645889); further: nearly all actives have a fitted effect of over 40% in size
# Method in brief: as §1
# [5] = molecular target: Rap guanine nucleotide exchange factor 4 (Homo sapiens) (UniProt Q8WZA2); experiment: Confirmatory qHTS for antagonist of cAMP-regulated guanine nucleotide exchange factor 4 (EPAC2) (AID 1645885); further: nearly all actives have a fitted effect of over 25% in size; further: potency means the concentration at half of the fitted maximal effect
# [6] = molecular target: Cytochrome P450 3A4 (Homo sapiens) (UniProt P08684); experiment: qHTS Assay for Inhibitors and Substrates of Cytochrome P450 3A4 (AID 884); further: potency means the concentration at half of the fitted maximal effect; nearly all actives have a fitted effect of over 50% in size
# Method in brief: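 Luminescent readout of luciferin produced by CYP3A4 (20 nM) dealkylation of Luciferin-PPXE, 25 uM (its KM). NADPH-driven reaction ran 60 min at RT after 10 min compound preincubation; data scaled to 57 uM ketoconazole as 100% inhibition.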
# [7] = molecular target: Cytochrome P450 3A4 (Homo sapiens) (UniProt P08684); experiment: qHTS Assay for Activators of Cytochrome P450 3A4 (AID 885); further: nearly all actives have a fitted effect of over 65% in size
# Method in brief: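 CYP3A4 activity: Luciferin-PPXE O-dealkylation, 25uM substrate, 200mM KPO4, RT throughout. Read-out is luciferase luminescence; higher values reflect activation.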
# [8] = Confirmation and Secondary Assay for Modulators of Hemoglobin Beta Chain Splicing at IVS2 654 locus (AID 910);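 further: HeLa cells stably carrying EGFP split by mutant beta-globin IVS2-654 intron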
# Method in brief: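 HeLa cells stably expressing EGFP interrupted by β-globin IVS2-654 intron, seeded overnight in Opti-MEM/2% FCS, then treated 2 days at 37 °C. Restored splicing read as total peak GFP intensity per well by laser scanning cytometry (488 nm excitation, 500–520 nm emission); 500 nM antisense PNA as control.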
# [9] = Confirmation and Secondary Assay for Modulators of Hemoglobin Beta Chain Splicing at IVS2 705 locus (AID 930);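 further: HeLa cells stably expressing the EGFP-705 splicing reporter; GFP fluorescence per well restored by corrected splicing of the IVS2-705 intron in EGFP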
# Method in brief: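 Splice-correction reporter: EGFP cDNA split by beta-globin intron 2 bearing the 705 mutation, stably in HeLa. Compound incubation 2 days, 37C; fluorescent objects 5-250 µm summed per well.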
# [10] = molecular target: Tumor susceptibility gene 101 protein (Homo sapiens) (UniProt Q99816); experiment: qHTS Assay for Iinhibitors of HIV-1 Budding by Blocking the Interaction of PTAP/TSG101: Hit Validation (AID 651600); further: potency means the concentration at half of the fitted maximal effect; nearly all actives have a fitted effect of over 70% in size
# Method in brief: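 FITC-PTAP peptide (50 nM final) binding to Tsg101 binding domain (10 uM final) was measured by polarization after 20 min at r.t. with compounds, in 10 mM HEPES pH 7.5 buffer with 0.15 M NaCl and 0.01% Tween 20.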
# [11] = molecular target: Flap endonuclease 1 (Homo sapiens) (UniProt P39748); experiment: qHTS Assay for the Inhibitors of FEN1: Confirmatory Assay for Cherry-picked Compounds (AID 720498); conditions: FEN1 flap cleavage, TAMRA/BHQ2 fluorogenic DNA substrate; further: potency means the concentration at half of the fitted maximal effect; nearly all actives have a fitted effect of over 60% in size
# Method in brief: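 Human FEN1 (10 nM reagent) was preincubated with compounds for 15 min at room temperature, then 50 nM final double-flap DNA substrate (5'-TAMRA flap, BHQ-2 quencher strand) was added. Fluorescence (ex 525/em 598 nm) was read at 0 and 15 min.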
# [12] = AP1 Signaling Pathway (AID 357; active means well fitted curve in either direction with a large enough effect, not every such curve was filed as active;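 further: ME-180 reporter cells stimulated with EGF at its EC50 level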); conditions: ME-180 (cervical carcinoma) AP-1-bla reporter, EGF-induced, beta-lactamase ratio, 5 h; at 7.69 µM (top of the series) unless noted
# Method in brief: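 Modulation of EGF-driven AP-1 transcription was assessed with a beta-lactamase reporter in ME-180 cells. Compound and EC50 EGF were co-incubated 5 hours at 37 °C before 2.5-hour CCF4 loading at room temperature and dual-emission reading.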
# [13] = Stat Signaling Pathway (AID 446; active means well fitted curve in either direction with a large enough effect, not every such curve was filed as active;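 further: ME-180 cervical cancer cells given 40 pM IL-6 alongside compound; SIE-controlled beta-lactamase reporter measured as 460/530 nm FRET emission ratio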)
# Method in brief: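 Compound effects on IL-6-induced STAT reporter activity were measured in ME-180 cells. After overnight culture, cells were co-treated with 40 pM IL-6 for 5 hrs before beta-lactamase substrate loading at room temperature.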
# [14] = molecular target: Glucocorticoid receptor (Homo sapiens) (UniProt P04150); experiment: GR-GFP Redistribution (AID 450;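 active means compounds whose dose series gives a full or clear partial fitted curve of increased nuclear translocation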; further: potency means the concentration at half of the fitted maximal effect); conditions: U2OS GR-GFP nuclear translocation, laser cytometry, 2 h
# Sequence of Glucocorticoid receptor (Homo sapiens) (P04150 whole entry, looked up): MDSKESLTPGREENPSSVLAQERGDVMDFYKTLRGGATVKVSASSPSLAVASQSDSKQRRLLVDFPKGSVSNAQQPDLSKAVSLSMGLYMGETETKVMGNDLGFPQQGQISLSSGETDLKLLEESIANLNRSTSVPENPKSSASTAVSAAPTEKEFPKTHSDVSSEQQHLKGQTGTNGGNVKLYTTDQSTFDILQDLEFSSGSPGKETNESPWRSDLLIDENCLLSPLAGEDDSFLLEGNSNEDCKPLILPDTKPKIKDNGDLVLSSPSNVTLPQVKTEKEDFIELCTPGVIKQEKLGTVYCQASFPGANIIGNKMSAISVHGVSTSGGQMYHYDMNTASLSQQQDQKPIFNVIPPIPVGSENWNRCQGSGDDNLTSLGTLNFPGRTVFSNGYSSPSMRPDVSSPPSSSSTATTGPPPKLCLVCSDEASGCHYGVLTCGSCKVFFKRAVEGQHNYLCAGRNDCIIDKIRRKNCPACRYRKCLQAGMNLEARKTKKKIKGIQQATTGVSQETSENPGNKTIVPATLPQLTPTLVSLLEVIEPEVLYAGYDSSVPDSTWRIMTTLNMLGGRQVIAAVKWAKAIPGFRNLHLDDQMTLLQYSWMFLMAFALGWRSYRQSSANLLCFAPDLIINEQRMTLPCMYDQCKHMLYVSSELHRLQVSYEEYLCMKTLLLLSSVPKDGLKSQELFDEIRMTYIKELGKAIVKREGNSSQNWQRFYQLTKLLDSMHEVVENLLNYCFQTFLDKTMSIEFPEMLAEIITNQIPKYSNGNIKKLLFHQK
# Sequence of Rap guanine nucleotide exchange factor 4 (Homo sapiens) (Q8WZA2 whole entry, looked up): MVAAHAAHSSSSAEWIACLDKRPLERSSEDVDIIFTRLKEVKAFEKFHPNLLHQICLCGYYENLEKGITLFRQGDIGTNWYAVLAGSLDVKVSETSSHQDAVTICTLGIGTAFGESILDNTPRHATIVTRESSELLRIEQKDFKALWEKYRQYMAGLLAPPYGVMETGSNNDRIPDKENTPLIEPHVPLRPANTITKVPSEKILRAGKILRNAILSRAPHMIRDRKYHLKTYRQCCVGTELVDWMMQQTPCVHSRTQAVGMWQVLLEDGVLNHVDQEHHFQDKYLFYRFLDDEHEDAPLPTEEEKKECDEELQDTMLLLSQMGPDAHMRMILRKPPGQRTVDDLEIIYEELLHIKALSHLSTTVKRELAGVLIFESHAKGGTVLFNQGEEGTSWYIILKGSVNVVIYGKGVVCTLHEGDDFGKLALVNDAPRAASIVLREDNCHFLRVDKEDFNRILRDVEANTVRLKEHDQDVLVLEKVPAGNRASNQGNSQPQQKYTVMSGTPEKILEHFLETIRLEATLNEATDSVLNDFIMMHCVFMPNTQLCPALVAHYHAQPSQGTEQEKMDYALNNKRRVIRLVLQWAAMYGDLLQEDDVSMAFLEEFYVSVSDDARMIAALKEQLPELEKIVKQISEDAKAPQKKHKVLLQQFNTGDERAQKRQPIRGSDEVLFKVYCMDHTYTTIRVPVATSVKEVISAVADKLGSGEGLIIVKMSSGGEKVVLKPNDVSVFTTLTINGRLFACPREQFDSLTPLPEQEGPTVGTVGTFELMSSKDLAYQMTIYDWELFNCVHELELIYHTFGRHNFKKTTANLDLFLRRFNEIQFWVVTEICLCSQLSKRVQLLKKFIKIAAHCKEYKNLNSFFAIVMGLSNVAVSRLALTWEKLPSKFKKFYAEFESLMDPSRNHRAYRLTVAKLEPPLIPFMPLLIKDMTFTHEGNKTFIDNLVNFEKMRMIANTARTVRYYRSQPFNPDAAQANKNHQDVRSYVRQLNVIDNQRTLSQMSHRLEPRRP
# Sequence of Rap guanine nucleotide exchange factor 3 (Homo sapiens) (O95398 whole entry, looked up): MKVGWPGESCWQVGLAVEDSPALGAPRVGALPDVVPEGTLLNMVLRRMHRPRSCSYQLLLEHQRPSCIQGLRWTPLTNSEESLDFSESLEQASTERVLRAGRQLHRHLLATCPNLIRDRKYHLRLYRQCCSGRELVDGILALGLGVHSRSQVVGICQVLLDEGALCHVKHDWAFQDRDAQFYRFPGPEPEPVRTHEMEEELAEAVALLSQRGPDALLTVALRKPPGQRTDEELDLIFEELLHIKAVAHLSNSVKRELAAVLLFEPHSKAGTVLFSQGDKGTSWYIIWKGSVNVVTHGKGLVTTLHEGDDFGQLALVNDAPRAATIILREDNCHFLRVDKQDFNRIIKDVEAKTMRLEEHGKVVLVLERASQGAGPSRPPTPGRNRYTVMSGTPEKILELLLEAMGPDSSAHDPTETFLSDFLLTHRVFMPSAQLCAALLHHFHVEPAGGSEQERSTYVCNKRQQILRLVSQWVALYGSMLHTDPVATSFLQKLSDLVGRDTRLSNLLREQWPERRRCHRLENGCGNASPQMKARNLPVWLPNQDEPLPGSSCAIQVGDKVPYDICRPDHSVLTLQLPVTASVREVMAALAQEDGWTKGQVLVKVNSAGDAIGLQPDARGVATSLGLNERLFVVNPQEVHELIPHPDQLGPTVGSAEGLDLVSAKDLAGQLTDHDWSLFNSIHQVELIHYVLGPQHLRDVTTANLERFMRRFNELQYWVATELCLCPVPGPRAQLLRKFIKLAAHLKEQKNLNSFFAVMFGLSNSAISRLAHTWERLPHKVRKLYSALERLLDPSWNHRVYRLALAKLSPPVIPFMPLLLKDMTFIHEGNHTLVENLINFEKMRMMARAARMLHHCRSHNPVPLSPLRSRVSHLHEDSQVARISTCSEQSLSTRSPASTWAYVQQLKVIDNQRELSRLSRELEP
# Sequence of Cytochrome P450 3A4 (Homo sapiens) (P08684 whole entry, looked up): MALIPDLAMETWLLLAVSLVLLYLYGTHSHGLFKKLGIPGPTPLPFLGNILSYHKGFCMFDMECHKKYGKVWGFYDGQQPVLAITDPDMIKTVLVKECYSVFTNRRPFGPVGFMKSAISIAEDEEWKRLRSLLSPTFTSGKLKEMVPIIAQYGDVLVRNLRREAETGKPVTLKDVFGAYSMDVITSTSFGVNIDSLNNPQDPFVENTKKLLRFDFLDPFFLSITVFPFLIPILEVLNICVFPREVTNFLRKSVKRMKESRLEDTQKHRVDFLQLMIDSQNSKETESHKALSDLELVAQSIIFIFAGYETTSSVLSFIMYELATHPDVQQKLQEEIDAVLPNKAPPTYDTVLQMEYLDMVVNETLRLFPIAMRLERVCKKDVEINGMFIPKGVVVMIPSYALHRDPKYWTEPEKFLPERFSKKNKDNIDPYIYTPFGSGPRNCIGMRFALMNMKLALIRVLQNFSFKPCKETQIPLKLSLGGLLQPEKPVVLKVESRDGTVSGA
# Sequence of Tumor susceptibility gene 101 protein (Homo sapiens) (Q99816 whole entry, looked up, the tested form may be a part): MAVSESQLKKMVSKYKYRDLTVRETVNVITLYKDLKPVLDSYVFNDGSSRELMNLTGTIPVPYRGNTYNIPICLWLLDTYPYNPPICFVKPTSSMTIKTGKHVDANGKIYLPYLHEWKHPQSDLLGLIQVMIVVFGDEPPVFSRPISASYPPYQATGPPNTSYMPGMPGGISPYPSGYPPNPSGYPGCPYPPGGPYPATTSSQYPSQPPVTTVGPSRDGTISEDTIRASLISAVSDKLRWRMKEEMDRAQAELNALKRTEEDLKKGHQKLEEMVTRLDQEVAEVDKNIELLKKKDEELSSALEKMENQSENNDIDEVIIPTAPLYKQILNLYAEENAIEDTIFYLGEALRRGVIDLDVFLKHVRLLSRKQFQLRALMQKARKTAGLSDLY
# Sequence of Flap endonuclease 1 (Homo sapiens) (P39748 whole entry, looked up): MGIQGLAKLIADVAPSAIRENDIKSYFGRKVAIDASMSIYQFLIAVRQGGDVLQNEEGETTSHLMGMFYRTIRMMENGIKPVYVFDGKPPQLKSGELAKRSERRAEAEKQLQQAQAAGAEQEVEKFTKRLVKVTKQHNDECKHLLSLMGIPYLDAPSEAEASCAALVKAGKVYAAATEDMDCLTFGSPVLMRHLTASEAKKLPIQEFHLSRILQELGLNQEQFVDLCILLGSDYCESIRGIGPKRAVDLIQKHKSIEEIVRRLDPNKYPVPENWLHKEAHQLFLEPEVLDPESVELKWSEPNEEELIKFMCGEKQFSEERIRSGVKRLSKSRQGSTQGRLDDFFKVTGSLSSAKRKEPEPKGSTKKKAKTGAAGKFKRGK
smiles,measurement,setting,value
CCCc1[nH]c2ccc(C#N)cc2c1CCC,Potency,[1],inactive
same,Potency,[2],inactive
same,Potency,[3],inactive
same,Potency,[4],inactive
CCOC(=O)[C@H](C)N1[C@H](C)[C@H](c2ccccc2)Oc2ccc(Cl)cc2S1(=O)=O,Potency,[1],inactive
same,activation,[2],"3.08% [at 17.1 µM, percent relative to cAMP agonist control]"
same,"activity change, negative = inhibition",[3],6.25% [at 30.8 µM]
same,activation,[4],25.5% [at 30.8 µM]
O=S(=O)(c1ccc(Cl)cc1Br)N1CCCCC1,Potency,[1],inactive
same,activation,[2],"12.1% [at 17.1 µM, percent relative to cAMP agonist control]"
same,"activity change, negative = inhibition",[3],-6.37% [at 30.8 µM]
same,activation,[4],10.6% [at 30.8 µM]
CCCCN(C=O)c1c(CC)nc2c(OCc3ccc(C(F)(F)F)cc3)cccn12,Potency,[1],inactive
same,Potency,[2],inactive
same,Potency,[4],inactive
N/C(CSc1nc(-c2ccccc2)c(-c2ccccc2)o1)=N\O,Potency,[1],inactive
same,Potency,[5],16.9 µM (active)
same,Potency,[3],inactive
Cc1ccc(C)c(-c2csc(N)c2C(=O)OC(C)C)c1,Potency,[1],inactive
same,activation,[2],"7.03% [at 17.1 µM, percent relative to cAMP agonist control]"
same,activation,[4],30% [at 30.8 µM]
O=C1NNC(c2ccccc2)=N/C1=C\c1ccccc1Cl,Potency,[1],inactive
same,Potency,[5],inactive
same,Potency,[3],inactive
O=C(CSc1nc2ccccc2o1)N/N=C/c1ccc(O)c(O)c1,Potency,[1],inactive
same,Potency,[5],inactive
same,Potency,[3],inactive
CC(Nc1ccc(Cl)cc1)c1cc(Cl)ccc1O (centres undefined),Potency,[1],inactive
same,Potency,[2],inactive
same,Potency,[4],inactive
COc1ccccc1NS(=O)(=O)c1ccc2ccccc2c1,Potency,[1],inactive
same,activation,[2],"0% [at 17.1 µM, percent relative to cAMP agonist control]"
same,activation,[4],16.4% [at 30.8 µM]
CC1COc2ccccc2N1S(=O)(=O)c1ccc(Cl)cc1 (centres undefined),Potency,[1],inactive
same,Potency,[2],inactive
same,Potency,[4],inactive
COc1ccc2c(c1)OCC(Cc1ccc(OC)c(OC)c1)C2=O (centres undefined),Potency,[6],15.8 µM (active)
same,outcome,[7],inactive
same,Potency,[8],inactive
same,Potency,[9],inactive
same,Potency,[1],inactive
same,Potency,[2],inactive
O=C(Nc1ncccc1O)c1c(O)c2ccccc2[nH]c1=O,Potency,[1],inactive
same,Potency,[2],100 µM (active)
same,Potency,[4],inactive
O=C(CSc1nnc(SCc2ccc(Cl)cc2)s1)N/N=C/c1ccc(C(=O)O)cc1,Potency,[1],inactive
same,Potency,[2],inactive
same,Potency,[4],inactive
Cc1nn(C)cc1N1C(=O)c2cccc3c(N)ccc(c23)C1=O,Potency,[10],6.51 µM (active)
same,Potency,[1],112 µM (active)
same,Potency,[2],100 µM (active)
CC1=NN(c2nc(-c3ccccc3)cs2)C(=O)C1,Potency,[1],inactive
same,Potency,[2],inactive
same,Potency,[4],inactive
Cc1ccc(S(=O)(=O)N2CCOCC2)cc1NC(=O)COC(=O)CCOc1ccc(C(C)(C)C)cc1,Potency,[1],inactive
same,Potency,[2],inactive
same,Potency,[4],inactive
CCOc1ccc(C(=O)CCN2CCCCCC2)cc1,Potency,[1],inactive
same,Potency,[2],inactive
same,Potency,[4],inactive
CCN1/C(=C\c2ccc3ccccc3[n+]2CC)Sc2cc(C)ccc21,Potency,[11],21.3 µM (active)
same,Potency,[1],inactive
same,Potency,[2],inactive
Cc1ccc(C)c(CN2C(=O)C(O)(c3c[nH]c4ccccc34)c3ccccc32)c1 (centres undefined),Potency,[1],inactive
same,outcome,[5],inactive [at 12.7 µM]
CCCOP(=O)(OCCC)C(Nc1cccc(C(F)(F)F)c1)c1ccc(C)cc1 (centres undefined),Potency,[1],inactive
same,Potency,[2],inactive
same,Potency,[4],inactive
O=S(=O)(c1cc(C(F)(F)F)ccc1Cl)N1CCN(c2ncnc3ccccc23)CC1,Potency,[1],inactive
same,Potency,[2],inactive
same,Potency,[4],inactive
C=CCN(C(=O)Cn1ncc2c1-c1cc(C)ccc1OC2)c1ccccc1,Potency,[1],inactive
same,Potency,[2],inactive
same,Potency,[4],inactive
CCN1CCN(S(=O)(=O)c2ccc(Cl)c(C(=O)N(C)Cc3cccc(Cl)c3Cl)c2)CC1,Potency,[1],inactive
same,Potency,[2],inactive
same,Potency,[4],inactive
COc1ccc(Cl)cc1NC(=O)COC(=O)c1cc(NS(=O)(=O)c2cccs2)ccc1O,Potency,[1],inactive
same,Potency,[5],inactive
same,Potency,[3],inactive
O=C(NC1CCCCC1)C(c1ccc(C(F)(F)F)cc1)n1c(=O)c(-c2ccco2)nc2ccccc21 (centres undefined),Potency,[1],inactive
same,Potency,[2],inactive
same,Potency,[4],inactive
CCCCC[C@H](C)N1C[C@@H](COCc2ccccc2)Oc2cc(N3CC[C@H](N(C)C)C3)ccc2S1(=O)=O,Potency,[1],inactive
same,Potency,[2],inactive
same,Potency,[4],inactive
COc1ccc(CN(C)C(=O)c2ccc(OCC(=O)Nc3cccc(C(F)(F)F)c3)c(OC)c2)c(OC)c1,Potency,[1],inactive
same,Potency,[2],inactive
same,Potency,[4],inactive
CCCCC[C@@H](C)N1C[C@H](COCc2ccccc2)Oc2cc(N3CC[C@H](N(C)C)C3)ccc2S1(=O)=O,Potency,[1],inactive
same,Potency,[2],inactive
same,Potency,[4],inactive
C[C@@H]1CN([C@@H](C)CO)C(=O)Cc2cc(NC(=O)C3CCCCC3)ccc2O[C@H]1CN(C)S(=O)(=O)c1ccccc1,Potency,[1],inactive
same,Potency,[2],inactive
same,Potency,[4],inactive
COc1ccccc1-c1nc2ccccc2n(CC(C)C)c1=O,Potency,[1],inactive
same,Potency,[2],inactive
same,Potency,[4],inactive
COC(=O)C1CCN(c2nc3ccccc3nc2C(C#N)C(=O)NCCc2ccccc2)CC1 (centres undefined),"activity change, negative = inhibition",[12],-19.5% [at 17.2 µM]
same,outcome,[13],inactive
same,Potency,[14],> 20.6 µM
same,Potency,[1],inactive
same,Potency,[2],inactive
same,Potency,[4],inactive
COc1cc(C(=O)N(C)CCOc2ccccc2)ccc1OCC(=O)Nc1cccc(C(F)(F)F)c1,Potency,[1],inactive
same,Potency,[2],inactive
same,Potency,[4],inactive
O=c1c2ccccc2c(C=Nc2ccc(O)cc2)c(O)n1-c1nccs1,Potency,[1],inactive
same,Potency,[5],inactive
O=C1CN(C(=O)c2c(F)cccc2Cl)C(c2ccc(F)cc2)c2cc(Br)ccc2N1 (centres undefined),Potency,[1],inactive
same,Potency,[5],inactive
CCC(CO)Oc1cc(NCc2ccc(C(C)(C)C)cc2)c2ncn(C(C)C)c2c1 (centres undefined),Potency,[1],inactive
same,Potency,[2],inactive
same,Potency,[4],inactive
